In PubChem BioAssay (NCATS):
Results filed as inconclusive are left out. Calls of active or inactive are those of the source. The call rests on the fitted dose curve; in most records, active means well fitted curve in the direction sought with a large enough effect; inconclusive means small, poorly fitted or top-dose-only effect, or another doubt; inactive means no such curve, though single readings can be large; an effect the other way counts as inactive or inconclusive.

test: qHTS for Inhibitors of Plasmodium falciparum (DD2) proliferation (AID 504314); further: potency means the concentration at half of the fitted maximal effect;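 on activity, negative = inhibition: parasite DNA measured by SYBR Green fluorescence after red cell lysis; plate controls were DMSO vehicle for no effect and artemisinin wells for full effect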; conditions: P. falciparum Dd2 in erythrocytes, SYBR Green growth, 72 h; series mostly up to 1.12 µM; activity, negative = inhibition: at the top concentration
In short: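 Fluorescence read-out (ex 485/em 535 nm) of SYBR Green-stained parasite DNA quantifies intraerythrocytic growth. Cultures at 0.3% parasitemia and 2.5% hematocrit were treated for 72 h; data normalized to DMSO and 0.29 uM artemisinin wells.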

activity, negative = inhibition, inactive:
CC(=O)C1=C(C)N(Cc2ccccc2)C(=O)N[C@H]1c1ccco1 3.23%
COC(=O)[C@@]1(C=C2c3ccc(F)cc3[C@@H](OC)[C@@H]2C)[C@@H]2CC=C[C@@H]21 -10.8% [at 6.11 µM]
COC/C=C/C1=CC2=CC(=O)C(C)(OC(=O)c3cnc4ccccc4n3)C(=O)C2=CN1Cc1ccc2c(c1)OCO2 (stereo not drawn) 2.69%
COC(=O)CCC(=O)OC1(C)C(=O)C2=CN(c3ccccc3)C(c3ccc(OC)cc3)=CC2=C(Br)C1=O (stereo not drawn) 1.63%
COC/C=C/C1=CC2=CC(=O)C(C)(OC(=O)c3cnc4ccccc4n3)C(=O)C2=CN1C1CCCC1 (stereo not drawn) -0.595%

Potency, active:
CCCC[C@]12Cc3cc(OC)c(OC)cc3[C@H](O1)C1=C(O2)C(=O)c2ccccc2C1=O 3000 nM

test: qHTS for Inhibitors of Plasmodium falciparum (GB4) proliferation (AID 504315);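 further: 0% = DMSO vehicle and -100% = 0.29 µM artemisinin control; nearly all actives have a fitted effect of over 50% in size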; conditions: P. falciparum GB4 in erythrocytes, SYBR Green DNA, 72 h; series mostly up to 6.7 µM; activity change, negative = inhibition: at the top concentration
In short: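 Erythrocytes infected with P. falciparum line (0.3% parasitemia, 2.5% hematocrit final) incubated with compounds 72 h at 37 °C, 5% CO2; SYBR Green lysis buffer added, fluorescence read next day. Normalized to 0.29 uM artemisinin and DMSO.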

Activity change, negative = inhibition, inactive:
COC(=O)N1CCc2cc(OC)c(OC)cc2C1Cc1ccc(OC)cc1 (stereo not drawn) 14.9%
COC(=O)C1=C(C(=O)OC)[C@@H]2Nc3ccccc3[C@@]23C[C@@H](C(=O)OC)N(C(=O)c2ccco2)C3=N1 10.4%
COC(=O)N[C@@H](c1cccc(C)c1)C(C(C)=O)C(=O)OC (stereo partly drawn) 11.9%
COC(=O)c1ccccc1S(=O)(=O)N1CCc2nc(COc3ccccc3)c3c(c2C1)CO[C@@H](C)C3 -7.01%
CCCCC1=CC2=CC(=O)C(C)(OC(=O)CC)C(=O)C2=CN1CCc1c[nH]c2ccccc12 (stereo not drawn) 0.44%
CCN1C(=O)[C@@H]2[C@H]3[C@H](O)[C@H](O)CC(=NO[C@@H](C)c4cc(-c5c(C)cc(C)cc5C)no4)[C@@H]3CC[C@H]2C1=O 5.14%
C=CCN1C=C2C(=O)C(C)(OC(=O)c3cnc4ccccc4n3)C(=O)C=C2C=C1/C=C/COC (stereo not drawn) 7.97%
